# PTK2B oligo ant = Pyk2 (human) oligomerization antagonism; Q14289; Q293 cells, Pyk2 FERM NanoBiT luminescence; hits give low values; z-score (the deposit names both 25 µM and 10 µM); hit rate 0.83% among 99,000;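 active = Z-score of -3 or lower, scaled per plate to the spread of control and sample wells; inactive = z-score above -3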;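 note: negative z-score means lost luminescence so less FERM oligomerization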
# Target sequence (Q14289 whole entry, looked up): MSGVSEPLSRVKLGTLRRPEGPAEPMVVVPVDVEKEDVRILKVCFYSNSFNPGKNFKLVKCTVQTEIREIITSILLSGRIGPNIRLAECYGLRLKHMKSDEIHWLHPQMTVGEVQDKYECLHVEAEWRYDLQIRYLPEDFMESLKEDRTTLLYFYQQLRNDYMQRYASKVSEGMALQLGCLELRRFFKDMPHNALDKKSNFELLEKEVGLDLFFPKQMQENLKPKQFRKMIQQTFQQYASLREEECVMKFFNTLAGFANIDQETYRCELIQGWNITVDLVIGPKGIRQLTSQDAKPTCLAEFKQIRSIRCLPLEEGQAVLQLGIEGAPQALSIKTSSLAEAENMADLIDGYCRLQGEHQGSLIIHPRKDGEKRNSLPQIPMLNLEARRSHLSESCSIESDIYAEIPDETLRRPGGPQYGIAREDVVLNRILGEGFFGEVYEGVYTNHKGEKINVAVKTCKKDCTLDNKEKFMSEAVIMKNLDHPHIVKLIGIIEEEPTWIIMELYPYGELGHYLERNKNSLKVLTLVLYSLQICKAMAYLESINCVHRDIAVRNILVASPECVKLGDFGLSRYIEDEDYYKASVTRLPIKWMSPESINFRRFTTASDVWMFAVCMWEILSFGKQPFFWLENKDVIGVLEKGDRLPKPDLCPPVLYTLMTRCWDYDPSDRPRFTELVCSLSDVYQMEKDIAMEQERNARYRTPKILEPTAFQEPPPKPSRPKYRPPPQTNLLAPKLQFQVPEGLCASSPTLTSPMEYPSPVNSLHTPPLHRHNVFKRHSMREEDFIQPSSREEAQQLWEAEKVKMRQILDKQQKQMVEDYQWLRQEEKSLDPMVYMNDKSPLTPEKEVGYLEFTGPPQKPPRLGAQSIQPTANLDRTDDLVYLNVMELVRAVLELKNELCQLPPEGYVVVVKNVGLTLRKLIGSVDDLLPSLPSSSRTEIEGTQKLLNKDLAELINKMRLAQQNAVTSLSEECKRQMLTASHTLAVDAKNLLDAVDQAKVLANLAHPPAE
# CYP2C19 act = increases human CYP2C19 enzyme activity; 96,000 tested, under 10 active; activation factor at 5 µM; recombinant CYP2C19, luciferin-H EGE luminescence; hits give high values; 0 = fully inhibited enzyme, 1 = untreated enzyme; AID 1025;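 active = activation factor of at least 2 at 5 µM in the primary screen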;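 note: 0 = wells with 2.5 mM tranylcypromine and 1 = vehicle-only wells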
# Cav32 inh = inhibitors of human Cav3.2 T-type calcium channel; AID 449739; B-score at 10 µM; Cav3.2-expressing cells, Fluo-4 calcium fluorescence FDSS; hits give low values; hit rate 4% among 100,000;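 active = single-dose well whose peak fluorescence ratio is a statistical outlier from its plate by either plate-standardised score or position-corrected B-score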
# CYP2C9 inhib = inhibitors of human CYP2C9. CYP2C9 Supersomes, luciferin-H conversion, luminescence. hit rate 20% among 96,000. P11712. AID 777. inhibition, % at 5 µM;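 active = blocking of liver enzyme CYP2C9 beyond about 50% at 5 µM, limit read from the data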
# CYP2C9 act = CYP2C9 (human) activation | P11712 | recombinant CYP2C9, luciferin-H conversion, luminescence; hits give high values; factor 1 = untreated enzyme, 0 = blocked | activation factor at 5 µM | hit rate 1.4% among 96,000 | AID 1024;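 active = activation factor of 2 or more for CYP2C9 at a 5 µM dose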;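 note: 0 = sulfaphenazole-blocked wells and 1 = vehicle-only wells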
# CYP2C19 inhib = human CYP2C19 inhibition. inhibition, % at 5 µM. hit rate 21% among 96,000. CYP2C19 Supersomes, luciferin-H EGE luminescence, 30 min;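 active = CYP2C19 inhibition above a set limit at 5 µM in the primary screen, cut at about 50% in these data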;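 note: plate controls were negative control wells for no effect and 2.5 mM tranylcypromine positive control for full effect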
# An asterisk follows results filed as active; nt = no result shown. Rows were chosen to be rich in hits. Some 27% of all compounds tested hit in one or more screens of this group.
SMILES,PTK2B oligo ant,CYP2C19 act,Cav32 inh,CYP2C9 inhib,CYP2C9 act,CYP2C19 inhib
COc1ccc(CCNC(=O)C2CCN(S(=O)(=O)N3CC(C)CC(C)C3)CC2)cc1OC (stereo unspecified),0.22,1,0.011,14,0.9,-1
Clc1ccc(/C=N/c2c(-c3ccc(Cl)cc3)nc3n2CCS3)cc1,-0.54,1,-0.86,0,1,0
O=C(Nc1cccc2c1CCCC2)c1ccncc1,0.03,nt,1.5,nt,nt,nt
CC(C)N(C(=O)CSc1nnc(CN2CCCCCC2=O)n1-c1ccccn1)C(C)C,-0.97,1,0.21,-9,1.1,-3
CCn1nc(C(=O)OCC(=O)c2cc(C)n(Cc3cccs3)c2C)c2ccccc2c1=O,0.09,0.2,-4.5,40,0.6,80*
O=S(=O)(NCC1CCCO1)c1ccc(Oc2ccccc2)cc1 (stereo unspecified),-0.03,0,0.34,83*,0.2,95*
CCCN1CCC(N2CCN(c3cccc(C(F)(F)F)c3)CC2)CC1,0.32,1,-0.83,-8,1.1,0
N#C/C(=C/c1ccc(Sc2nc3ccccc3[nH]2)o1)c1cccc(Br)c1,-3.1*,0,-2.1,97*,0,96*
O=S(=O)(c1cccc(-c2nnc(SCc3nc4ccccc4s3)o2)c1)N1CCOCC1,-1.3,0.5,nt,50,0.5,51*
CC(=O)c1c(COC(=O)c2ccccc2)nc2ccccc2[n+]1[O-],0.64,0.3,0.11,33,0.7,73*
O=C(CSc1nnc2scc(-c3ccccc3)n12)NCc1ccc2c(c1)OCO2,0.67,0.3,0.61,12,0.9,68*
CCOC(=O)C(C)Sc1ncc(-c2ccc(Cl)cc2)cn1 (stereo unspecified),0.21,0.8,-1.3,16,0.8,18
COc1cccc(-c2nc(CS(=O)(=O)CC(=O)N3CCc4ccccc43)c(C)o2)c1,nt,0.8,-2.7,-18,1.2,21
CCC(=O)Nc1ccc(S(=O)(=O)c2ccc(NC(=O)CC)cc2)cc1,-0.36,0.7,0.28,70*,0.3,28
CCCCCn1c(C(C)NC(=O)CCC)nc2ccccc21 (stereo unspecified),nt,1,0.74,9,0.9,-1
Cc1cc2ccccc2nc1SCC(=O)N1CCCC1,0.13,0.7,-1.1,-22,1.2,33
Cc1cccc2cc(CN(Cc3nnnn3C3CCCCC3)C3CCCC3)c3nnnn3c12,0.07,nt,-0.71,nt,nt,nt
Cc1ccc(NC(=O)CN2CCCN(S(=O)(=O)c3ccc(Br)s3)CC2)cc1,-0.66,0.1,-4,31,0.7,91*
Cn1c(NN)nc2sc3c(c2c1=O)CC(C)(C)OC3,0.02,nt,0.39,nt,nt,nt
COc1ccc(-c2nc(SCC(=O)NCc3ccco3)c(-c3ccccc3)[nH]2)cc1OC,-0.84,0.2,-1.5,65*,0.4,78*
COc1ccccc1-c1cc(C(=O)N/N=C/c2ccc(C)s2)c2ccccc2n1,-2.3,0.3,nt,100*,0,75*
COc1ccc(S(=O)(=O)NCc2ccco2)c2ccccc12,0.04,0.5,-4.2*,-104,2*,47
Cn1c(Cn2c(=O)sc3ccccc32)nnc1SCC(=O)Nc1ccccc1F,nt,nt,0.71,nt,nt,nt
Cc1ccc(C(=O)Nc2nc3ccc(S(C)(=O)=O)cc3s2)s1,-0.92,1.1,0.67,1,1,-9
CCOC(=O)c1[nH]c(C)c(C(=O)Nc2cccc(Cl)c2C)c1C,0.34,0.8,-2.1,43,0.6,17
SMILES,PTK2B oligo ant,CYP2C19 act,Cav32 inh,CYP2C9 inhib,CYP2C9 act,CYP2C19 inhib
COc1cc2c(cc1OC)-c1nnc(-c3cccs3)n1C1(CCCC1)C2,-0.7,1.1,1.7,-12,1.1,-9
O=C(CC12CCC(CC1)C2)NCc1ccc2c(c1)OCO2,0.15,nt,1,nt,nt,nt
COC(=O)c1c(NC(=O)CC2Nc3ccccc3NC2=O)sc(C)c1C (stereo unspecified),-0.99,0.8,-0.2,34,0.7,22
COc1ccc(CCNC2CC(=O)N(CCc3ccccc3)C2=O)cc1OC (stereo unspecified),0.75,0.4,0.39,16,0.8,60*
Cc1cccc(N(C(=O)Cn2nnc3ccccc32)C(C(=O)NCc2ccco2)c2ccncc2)c1 (stereo unspecified),-0.56,0.8,0.72,23,0.8,20
CC(C)Sc1n[nH]c2nc3c(c(=O)n12)C1(CCCC1)Cc1ccccc1-3,nt,1.1,-1.1,28,0.7,-7
O=C(/C=C/c1cccs1)N1CCC2(CC1)Oc1ccc(Cl)cc1C(=O)C21CC(c2ccc(Cl)cc2)=NO1 (stereo unspecified),nt,nt,-0.79,nt,nt,nt
COCCn1c(C)cc(C(=O)CSc2ccc3ccccc3n2)c1C,0.97,0.3,-3.9,-63,1.6,68*
O=C(CSc1c[nH]c2ccccc12)N1CCOCC1,-0.09,0.2,0.3,10,0.9,84*
COc1ccc(S(=O)(=O)NCc2ccc3c(c2)OCO3)cc1C(=O)O,-0.78,1.1,0.96,-44,1.4,-11
Cc1cc(C)cc(N(CC(=O)NCc2ccc3c(c2)OCO3)C(=O)CCC(=O)Nc2ccccn2)c1,-2.8,0.4,-6.1*,49,0.5,58*
CC(=O)Nc1ccc(S(=O)(=O)N2CCc3c(Cl)cccc3C2)cc1,nt,0.4,-4.3*,-169,2.7*,65*
COc1ccc(N2C(=O)C3CCCN3C2c2ccccc2)cc1 (stereo unspecified),nt,1,-0.2,6,0.9,4
CCOc1ccc2cc(S(=O)(=O)N3CCOCC3)ccc2c1,1.3,1,-1.1,24,0.8,1
O=[N+]([O-])c1ccc(O)c(-c2nn[nH]n2)c1,0.84,0.3,-0.15,83*,0.2,70*
O=C(c1ccc(-c2ccc(Cl)cc2)o1)N1CCN(c2ccc([N+](=O)[O-])cc2Cl)CC1,0.04,0.3,nt,92*,0.1,70*
COC(=O)c1ccc(CSc2nnc3ccccn23)o1,1.3,0.5,-2,7,0.9,52*
COc1ccc(-c2cc(C(=O)Nc3cc(C)n(Cc4ccc(Cl)cc4)n3)no2)cc1OC,0.24,1,-1.8,-1,1,2
COc1ccc(OC)c(N(CC(=O)N2CCc3ccccc3C2)S(C)(=O)=O)c1,-0.38,0.8,-0.0017,4,1,24
CC(Oc1ccccc1)c1ccnn1S(C)(=O)=O (stereo unspecified),0.96,0.7,0.98,-23,1.2,26
CCN1CCN(c2ccc(NC(=O)c3cccnc3)cc2Cl)CC1,-0.16,1,0.99,25,0.7,-5
CCOC(=O)c1ccc(CSc2n[nH]c(C)n2)o1,-1.4,0.3,0.33,20,0.8,65*
CCOC(=O)N1CCN(c2ncnc3c2oc2nc(C(C)C)c4c(c23)CCC4)CC1,0.06,0.1,-1.2,65*,0.4,86*
C/C=C(\C)CN1CCN(c2cc(C)ccc2C)CC1,-0.24,0.2,0.24,55*,0.5,82*
Cc1ccc(-c2nn(-c3ccccc3)c3[nH]c(=O)c(CNCCN(C)C)cc23)cc1,nt,1.1,nt,-8,1.1,-10

# Screens: PubChem, several laboratories
